For 40 molecules, inhibition results are on record in PubChem BioAssay.

A number with no mark means an inactive call. The rule behind the calls is not given here.

The target of the test is Pantothenate synthetase (Mycobacterium tuberculosis (strain ATCC 25618 / H37Rv)) (UniProt P9WIL5). Nature of the test: Recombinant Mtb pantothenate synthetase (PanC) inhibitors, coupled enzyme, confirmatory (AID 375).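 Note: 0% = full reaction with vehicle and 100% = no enzyme background.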 Particulars: coupled enzyme assay; at 10 µM, active compounds read high.
Pantothenate synthetase (Mycobacterium tuberculosis (strain ATCC 25618 / H37Rv)), sequence (P9WIL5 whole entry, looked up): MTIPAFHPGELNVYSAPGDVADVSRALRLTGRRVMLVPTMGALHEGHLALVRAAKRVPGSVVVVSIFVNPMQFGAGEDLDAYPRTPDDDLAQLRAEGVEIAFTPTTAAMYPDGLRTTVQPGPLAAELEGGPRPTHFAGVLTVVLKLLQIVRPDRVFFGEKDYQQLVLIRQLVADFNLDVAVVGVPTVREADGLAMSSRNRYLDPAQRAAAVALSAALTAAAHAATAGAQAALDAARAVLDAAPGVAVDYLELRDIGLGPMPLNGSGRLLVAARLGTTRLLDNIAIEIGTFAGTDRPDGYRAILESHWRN
For orientation: inhibition means the percentage by which the read-out fell short of the control. Take `CCOc1ccccc1NC(=O)N1CCCC1C(=O)Nc1nnc(CC)s1` (stereo not given): the inhibition was 0%.

Regarding `CC(=O)Nc1ccc(S(=O)(=O)n2nc(C)cc2C)cc1`, the inhibition was 0%.

Regarding `CCOC(=O)c1cc(-c2ccco2)nc2c1c(C)nn2CCC#N`, the inhibition is 0%.

Turning to `CCOC(=O)CNC(=O)CSc1ncnc2c1cnn2Cc1ccccc1`, the inhibition is 0%.

With `CCCCn1nnnc1SCC(=O)Nc1cccc(C)n1`, the inhibition is 1%.

Regarding `COc1ccc(-c2[nH]nc3c2C(c2ccncc2)C(C#N)=C(N)O3)cc1` (stereo not given), the inhibition was 0%.

As for `CCOC(=O)c1ccc(NC(=O)CCc2nc(-c3ccc(C)cc3)no2)cc1`, the inhibition is 0%.

Take `COc1ccc(-n2nc(C(=O)Nc3ccc4c(c3)OCO4)c3c4ccccc4n(C)c3c2=O)cc1`: the inhibition was 2%.

As for `COc1ccccc1C(=O)OCn1nnc2ccccc2c1=O`, the inhibition is 0%.

As for `CN(Cc1nc(-c2ccncc2)no1)S(=O)(=O)c1ccc(Br)cc1`, the inhibition is 2%.

For the molecule `Cc1noc(C)c1COc1cccc(C(=O)Nc2ccc(C#N)cc2)c1`, the inhibition was 0%.

Take `Brc1ccc2[nH]c3nc(SCCN4CCOCC4)nnc3c2c1`: the inhibition was 0%.

For the molecule `COC(=O)C1=C(C)Nc2nnnn2C1c1ccc(Cl)cc1Cl` (stereo not given), the inhibition is 0%.

Take `CCOC(=O)/C=C(\C)Sc1cc(=O)oc2ccccc12`: the inhibition is 6%.

Turning to `COc1ccc(CCN(C)CCCC(C#N)(c2ccc(OC)c(OC)c2)C(C)C)cc1OC` (stereo not given), the inhibition is 0%.

`CCOC(=O)CSc1nnc(CNC(=O)c2ccc(OC)c(OC)c2)n1C`: the inhibition was 0%.

As for `O=C(Nc1ccc2c(c1)OCO2)C(c1ccc(Cl)cc1)N1CCN(C(=O)c2ccco2)CC1` (stereo not given), the inhibition was 0%.

Regarding `Cc1ccccc1-n1c(=O)c2ccccc2n2nnnc12`, the inhibition was 0%.

For the molecule `O=C(O)c1cccc(NS(=O)(=O)c2ccc3nnn(O)c3c2)c1`, the inhibition was 0%.

`C=CC(O)(C#CCN(CC)CC)c1ccccc1` (stereo not given): the inhibition was 3%.

Turning to `CCCOc1ccc(C2c3c(oc4ccccc4c3=O)C(=O)N2CCCN2CCOCC2)cc1` (stereo not given), the inhibition is 4%.

Regarding `Cc1cc(C(=O)CSc2nc3ccccc3n2CCC#N)c(C)n1Cc1cccs1`, the inhibition was 0%.

Consider `O=S1(=O)N=C(Nc2nc3c(s2)CCCC3)c2ccccc21`, for which the inhibition was 4%.

Regarding `c1ccc2c(Cn3ccnc3)c[nH]c2c1`, the inhibition was 0%.

With `O=C(Cn1cnc2c(cnn2-c2ccccc2)c1=O)NCCc1ccccc1`, the inhibition is 0%.

Take `O=c1c2ccccc2nc(SCc2cccc(F)c2)n1Cc1ccco1`: the inhibition is 4%.

`Cn1c(=O)n(Cc2ccccc2)c(=O)c2c1nc(NCC1CCCO1)n2Cc1ccccc1` (stereo not given): the inhibition was 0%.

As to `O=C(CCN1CCN(CCO)CC1)Nc1ccc(OCc2ccccc2)cc1`, the inhibition is 6%.

For `O=C(Nc1nccs1)c1ccc(COc2ccccc2Br)o1`, the inhibition was 0%.

For `CCOC(=O)N1CCN(CC(=O)c2c(C)[nH]c3ccccc23)CC1`, the inhibition is 0%.

With `Cc1cc(S(=O)(=O)N2CCN(c3ncccn3)CC2)ccc1-n1cnnn1`, the inhibition is 1%.

Turning to `CC(C)[C@H](NC(=O)OC(C)(C)C)c1nnc(SCc2cccc(F)c2)o1`, the inhibition is 1%.

On to `CCOC(=O)C(CCc1nnc(N)s1)C(=O)OCC`, for which the inhibition is 4%.

In the case of `Cn1c(SCC(N)=O)nnc1C1CCN(S(=O)(=O)c2ccccc2C(F)(F)F)CC1`, the inhibition was 0%.

In the case of `Cn1c([N+](=O)[O-])cnc1COC(N)=O`, the inhibition is 0%.

As to `COc1ccc(N=c2scc(-c3ccc(S(=O)(=O)N4CCOCC4)cc3)n2CCCO)cc1`, the inhibition was 0%.

With `Cc1nnc(SCC(=O)Nc2ccc3c4c(cccc24)CC3)n1C`, the inhibition was 0%.

For `O=C(CCn1c(=O)sc2ccccc21)Nc1cccnc1`, the inhibition is 6%.

In the case of `Cc1ccc(-c2cc(C(=O)NCc3ccc4c(c3)OCO4)no2)cc1`, the inhibition is 0%.

For `CSC1=N/C(=C\C=C\c2cccs2)C(=O)S1`, the inhibition is 1%.
